Results taken from paper PMC4552634, “A New Set of Chemical Starting Points with Plasmodium falciparum Transmission-Blocking Potential for Antimalarial Drug Discovery” (PLoS ONE, 2015).
Out of some 13,000 compounds screened, about 3,200 (25%) showed an effect of 50% or more. Some of the results follow.

The compounds below were run on P. falciparum stage V gametocytes. Conditions: 48 h, 5 µM; inhibitor.
Parameters: BacTiter-Glo ATP luminescence viability of purified stage V gametocytes in 384-well plates, per cent inhibition versus DMSO

Compound | % Inhibition [%]
CC(C)CNCc1ccc(-c2cccc(CN(CCCN3CCN(C)CC3)C(=O)/C=C/c3ccccc3)c2)cc1 [TCMDC-140542] | 91.48
O=C(/C=C/c1ccc(C(F)(F)F)cc1)NCCCCCN1CCN(C(=O)Nc2ccc(Cl)c(Cl)c2)CC1 [TCMDC-136094] | -8.361
CC(=O)Nc1ccc(NC(=O)c2cc(-c3cc(Cl)ccc3O)n[nH]2)cc1 [TCMDC-125476] | 83.42
COc1c(C2CCN(CCCCNC(=O)c3ccc(NC(=O)c4ccc(C#N)cc4)cc3)CC2)ccc2c1CCCC2 [TCMDC-138664] | 116.8
Nc1nc(-c2ccccn2)nc(-n2nc(-c3cccc(C(F)(F)F)c3)cc2N)n1 [TCMDC-134026] | 76.36
CSc1ccccc1NC(=S)NC1CCN(CCCCCNC(=O)/C=C/c2ccc(Cl)c(Cl)c2)CC1 [TCMDC-139391] | 14.69
CCN(CCCN1CCCCC1)c1cc(C)nc(Nc2ccc(C)c(F)c2)n1 [TCMDC-132437] | 25.13
Cc1cc(NCc2ccccc2)nc2cc(O)ccc12 [TCMDC-125297] | 15.33
N/C(=N\c1cccc(Cc2ccc([N+](=O)[O-])cc2)n1)Nc1ccccc1 [TCMDC-138952] | 90.6
Cc1nc(-c2ccncc2)sc1C(=O)Nc1ccc(Cl)cc1C(=O)Nc1ccc(Cl)cc1 [TCMDC-136515] | 3.625
NC(=O)CN1CC=C(c2c[nH]c3ccc(Br)cc23)CC1 [TCMDC-131969] | -24.55
CC1(C)N=C(N)N=C(N)N1c1cccc(C(F)(F)F)c1 [TCMDC-124504] | -28.24
C=CCn1c(=N)c(C(=O)NCc2ccc(F)cc2)cc2c(=O)n3cccc(C)c3nc21 [TCMDC-125128] | 82.89
COc1cc(Cc2cnc(N)nc2N)ccc1OCc1ccc(-c2ccccc2C#N)cc1 [TCMDC-138638] | -1.728
CC(C)C[C@H](NC(=O)c1cc2ccccc2s1)C(=O)N[C@H]1CCN(Cc2ccc(I)c(OC3CCN(C)C3)c2)C1 (stereo partly shown) [TCMDC-140288] | 64.78
COc1ccc2nc(N3CCN(C(=O)OC(C)(C)C)CC3)nc(NCCCc3ccccc3)c2c1 [TCMDC-138361] | 104.5
c1cc2[nH]c(CCc3nc4cc(C5=NC6CCCCC6N5)ccc4[nH]3)nc2cc1C1=NC2CCCCC2N1 (stereo not drawn) [TCMDC-137238] | -12.99
O=C(Nc1cccc(-c2cccc(-c3nc4ccccc4[nH]3)c2)c1)c1ccoc1 [TCMDC-136840] | 9.278
COc1cc(Nc2ccnc3ccc(C(C)(C)C)cc23)cc(OC)c1OC [TCMDC-138886] | -36.54
N#Cc1ccc2c(c1)CCN(CCC1CCC(NC(=O)c3cccc(-c4ccc(F)cc4)c3)CC1)CC2 (stereo not shown) [TCMDC-139679] | -51.12
Cc1ccc2c(-c3ccc([N+](=O)[O-])o3)cc(C)nc2c1 [TCMDC-131568] | 5.138
Cc1cc(C(F)(F)F)nn1-c1ccc(NC(=O)c2ccco2)cc1 [TCMDC-124896] | 9.865
Clc1ccccc1OCc1ccccn1 [TCMDC-125865] | -0.5645

Compound | % Inhibition [%]
O=C(Nc1ccc(NC2=NCCN2)cc1)c1ccc(C(=O)Nc2ccc(NC3=NCCN3)cc2)cc1 [TCMDC-137799] | 30.06
CC(=O)NCCNc1cc(N2CCc3ncnc(Nc4ccc(OCc5c(F)cccc5F)c(Cl)c4)c3C2)ncn1 [TCMDC-135455] | 38.09
CC(Cc1ccc(-c2nc3ccccc3[nH]2)cc1)NCC(O)c1cccc(C(F)(F)F)c1 (stereo not drawn) [TCMDC-131524] | -16.53
N#Cc1ccc(CCNc2nccc(-c3cccc(CN4CCNCC4)c3)n2)cc1 [TCMDC-134845] | 38.8
Cc1cc2ncn(-c3nccc(NCc4cccnc4)n3)c2cc1C [TCMDC-135879] | 55.3
Cc1cc(Nc2ccc(Cl)cc2)n2nc(C(F)(F)F)nc2n1 [TCMDC-123826] | -17.3
O=C(Nc1ccc(N2CCN(Cc3ccccc3)CC2)cc1)c1cccs1 [TCMDC-124320] | -18.09
COc1nc2c(CCN3CC[C@@H](NCc4cc(C#N)c5c(c4)CCO5)[C@@H](O)C3)ccnc2cc1F [TCMDC-135964] | 90.2
O=C(NC1CCC(CCN2Cc3cccc(F)c3C2)CC1)c1cccc(-c2cccnc2)c1 (stereo not drawn) [TCMDC-139623] | -21.05
Cc1ccc(-c2csc(C)n2)c(C)c1 [TCMDC-125751] | 2.132
CCOC(=O)c1ccc(NC(=O)Nc2cccc(-c3cccc(-c4nc5ccccc5[nH]4)c3)c2)cc1 [TCMDC-133263] | 2.081
CCN(CC)CCN(Cc1ccc(-c2ccc(C(F)(F)F)cc2)cc1)C(=O)Cn1c(CCc2ccc(F)c(F)c2F)nc(=O)c2ccc(F)cc21 [TCMDC-141072] | 19.94
O=C1NC(c2ccccc2)C2(CCN(CC(O)COc3cccc4ncccc34)CC2)O1 (stereo not shown) [TCMDC-136710] | -26.23
C=C[C@H]1CN(CCCCCCC)CC[C@H]1CCNc1ccnc2ccc(OC)cc12 [TCMDC-139204] | 104.6
CC(C)N1CCC(N(Cc2ccc(-c3ccc(C(F)(F)F)cc3)cc2)C(=O)Cn2c(SCc3cccc(F)c3F)cc(=O)c3c2CCC3)CC1 [TCMDC-141320] | 98.3
COc1ccc(O)cc1Cc1cnc2nc(N)nc(N)c2c1C [TCMDC-137498] | -65.52
CN1CCC(N(C)c2nccc(N3CCN(Cc4cncn4Cc4ccccc4)CC3)n2)CC1 [TCMDC-125095] | -8.441
COc1cccc(C(=O)C2CC2CN(C)CC(O)c2cc(C)c(OC)cc2C)c1 (stereo not shown) [TCMDC-136802] | 18.93
CCc1nc2nc(C)cc(Nc3cc(C)cc(C)c3)n2n1 [TCMDC-124402] | 51.49
CCCCCCCc1c(C)[nH]c2cccc(OC)c2c1=O [TCMDC-138014] | 32.1
COc1cc2c(cc1OC)-c1cc(=Nc3c(C)cc(C)cc3C)n(C)c(=O)n1CC2 [TCMDC-125545] | 16.19
Cc1ncccc1C(=O)Nc1cccc(-c2cccc(-c3nc4c(C)cccc4[nH]3)c2)c1 [TCMDC-136861] | -23.88
CC(C)(C)c1ccc(/C=C/C(=O)NCCCCCN2CCC(c3c[nH]c4ccccc34)CC2)cc1 [TCMDC-139247] | 18.04

Compound | % Inhibition [%]
COc1ccccc1-n1c(SCC(=O)c2ccc3c(c2)CC(=O)N3C)nnc1-c1cccs1 [TCMDC-124819] | 56.33
Cc1cc2c(NC(=O)NC3CCN(CCc4cccc(Cl)c4)CC3)cccc2cn1 [TCMDC-141801] | 1.957
NS(=O)(=O)c1ccc(CNc2ccc3ncc(-c4ccc(Cl)cc4)n3n2)cc1 [TCMDC-136686] | 45.42
Nc1cc(C(F)(F)F)ccc1Cl [TCMDC-123950] | 13.58
CN(C)Cc1ccc(CN2CCN(CCOc3ccc(-c4ccc(Cl)cc4)cc3)CC2)o1 [TCMDC-138673] | 36.52
CC1(C)CN(CCC2CCC(NC(=O)/C=C/c3ccccc3F)CC2)Cc2ccc(C#N)cc21 (stereo not shown) [TCMDC-139501] | 15.62
O=C(Nc1ccc2c(c1)OCO2)NC1CCN(c2ccnc(NCc3ccc(F)cc3)n2)CC1 [TCMDC-133635] | 26.57
Cc1ccc(CN2CCC(Oc3cccc(NC(=O)c4ccc(C(F)(F)F)cc4)c3)CC2)cc1 [TCMDC-133736] | -34.39
NC(N)=NC(=O)Nc1ccc(Cl)c([N+](=O)[O-])c1 [TCMDC-137567] | -21.87
COc1cccc(Nc2nccc(NCC(O)c3ccc(C(F)(F)F)cc3)n2)c1 (stereo not drawn) [TCMDC-136594] | -17.97
O=C(/C=C/c1ccc(Cl)cc1Cl)N1CCC(CCN2CCC(c3c[nH]c4ccccc34)CC2)CC1 [TCMDC-139711] | 81.98
CN1CCN(c2cc3c(cc2Cl)CCN3C(=O)Cc2ccc(NC(=O)Nc3cccc4ccccc34)cc2)CC1 [TCMDC-139472] | -2.627
CCCCCCCN1CCC(NC(=O)Nc2ccnc3ccc(OC)cc23)C(C(=O)OCC)C1.O=C(O)C(=O)O (stereo not shown) [TCMDC-139929] | -3.335
CC[C@H]1CN2CC[C@H]1C[C@H]2[C@H](O)c1cc(-c2ccc(Cl)c(Cl)c2)nc2ccc(OC)cc12 [TCMDC-141216] | 98.02
CCN(CC)CCCC(C)Nc1cc(C=Cc2ccc([N+](=O)[O-])cc2)nc2ccc(OC)cc12.O=P(O)(O)O (stereo not drawn) [TCMDC-124247] | 98.87
CC(=O)c1nccc(C)c1N [TCMDC-139307] | -14.24
Cc1ccc(-c2cc(C(=O)Nc3ccc(S(=O)(=O)N4CCCC(C)C4)cc3)[nH]n2)c(O)c1 (stereo not shown) [TCMDC-125183] | -50.15
CC(C)N(CCOc1ccc2c(c1)N(C(=O)Nc1ccc(Cl)c(Cl)c1)CC2)C(C)C [TCMDC-140254] | 8.096
COc1ccc(CN(C)CCOc2ccc(NC(=O)c3cccc4c(=O)cc(-c5ccccc5)[nH]c34)cc2)cc1OC [TCMDC-131849] | 25.38
COc1cc(F)c2nccc([C@@H](O)CN3CCC(NCc4cc5c(cc4F)OCCO5)CC3)c2c1 [TCMDC-141570] | 69.54
Cc1cccc(CNc2nc(C)cc(NCCC(=O)NCc3cccc(F)c3)n2)c1 [TCMDC-134882] | 28.72
